The list is not random: actives were taken first. Their share in the collection is about 6%.
D1 ag: human D1 receptor agonism | P21728 | HEK293 T-REx D1 cells, calcium flux, agonist mode | actives 1% (n = 360,000) | activation, % at 2 µM; in the data active = activation above about 30%; note: 0% is about no effect
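Agonism was scored from calcium flux recorded over 180 s (1 read/s) after pintool compound addition, following a 10-cycle baseline. Cells were inducible force-coupled HEK293 TREx D1, plated overnight at 30 C and loaded with no-wash calcium dye.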
D3 ag: activates the human D3 dopamine receptor; D3R DiscoveRx beta-arrestin cells, luminescence, 90 min; P35462; max activation, %; actives 0.58% (n = 410,000); in the data active = max activation above about 30%; note: 0% is about no effect
Target sequence (P35462 whole entry, looked up): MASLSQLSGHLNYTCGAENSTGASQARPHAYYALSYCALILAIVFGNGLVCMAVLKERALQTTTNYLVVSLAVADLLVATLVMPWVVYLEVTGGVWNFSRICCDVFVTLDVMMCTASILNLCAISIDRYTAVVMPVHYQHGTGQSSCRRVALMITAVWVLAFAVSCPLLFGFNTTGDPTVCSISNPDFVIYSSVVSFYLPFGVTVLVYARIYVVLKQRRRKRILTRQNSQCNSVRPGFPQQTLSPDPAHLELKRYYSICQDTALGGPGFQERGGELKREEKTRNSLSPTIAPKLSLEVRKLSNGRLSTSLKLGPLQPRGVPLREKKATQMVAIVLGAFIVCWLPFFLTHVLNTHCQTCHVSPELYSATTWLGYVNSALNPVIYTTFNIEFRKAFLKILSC
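Agonist-mode cell screen: cells plated at 1500/well and incubated overnight at 37 °C, then exposed to library compounds for 90 min at 37 °C. Detection reagent was added for 30–60 min at room temperature, and luminescence was read.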
D1 PAM: potentiators of human D1 dopamine receptor. potentiation, % at 10 µM. HEK293 TREx D1 cells, calcium flux, dopamine EC20 potentiation. actives 0.036% (n = 360,000). P21728; in the data active = potentiation above about 30%; note: 0% is about no effect
D1 antagonist: blocks dopamine activation of the human D1 receptor; actives 3.2% (n = 360,000); HEK293 TREx D1 cells, calcium flux, dopamine EC80; active compounds read low; P21728; activity change, negative = inhibition, % at 10 µM; in the data active = activity change below about -30%; note: % is set by controls: 0 for no effect and ±100 for the full control effect
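After overnight tetracycline induction at 30 C, force-coupled D1 HEK293 cells took up a no-wash calcium dye at room temperature. Compounds were added and monitored 180 s, and the response to EC80 dopamine was then recorded.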
D3 antag: D3 dopamine receptor (human) antagonism | P35462 | D3R cells, DiscoveRx beta-arrestin luminescence, antagonist mode; active compounds read low | max response, negative = inhibition, % | actives 2.5% (n = 360,000); in the data active = max response below about -50%; inconclusive = no clear call, values can overlap the other calls; note: % is set by controls: 0 for no effect and ±100 for the full control effect
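Cells plated overnight at 1500 cells/well, then exposed to library compounds with dopamine controls for 90 minutes at 37 degrees C. DiscoveRx reagent added for 30–60 minutes at room temperature; luminescence read, quantitative HTS format.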
* hit, by the source's call; ? = inconclusive; nt = no result given.

SMILES	D1 ag	D3 ag	D1 PAM	D1 antagonist	D3 antag
Cc1ccc(NC(=O)Cn2c(=O)n(-c3ccc(CC(=O)NCC4CCCO4)cc3)c(=O)c3ccccc32)cc1 (centres undefined)	0	3	0	6	nt
COc1ccc(-c2ccc(NS(=O)(=O)c3ccccc3Cl)cc2)nn1	-1	0	-2	15	nt
FC(F)C(F)(F)c1cc(-c2ccccc2)n[nH]1	43*	-6	-5	4	-9
Cc1ccc(C(=O)c2cn(Cc3ccccc3)c3nc(C)ccc3c2=O)cc1	1	15	1	-3	nt
COc1ccc(S(=O)(=O)Nc2c(NC3CCCCC3)c3ccccc3oc2=O)cc1	0	1	-8	-31*	-2
COc1cccc(/C=C/C(=O)OCC(=O)NCCC2=CCCCC2)c1	2	5	-6	nt	6
CCOC(=O)CSCc1c(C#N)c2ccccc2n1C	2	0	0	10	-52*
CN(C)c1ccc(CNC(=O)c2ccc(Cn3c(SCc4ccccc4)nc4cccnc43)cc2)cc1	1	-9	-4	1	nt
O=C1CCc2cc(NS(=O)(=O)c3ccc(F)cc3)cc3c2N1CCC3	3	3	-4	-38*	1
CC(C)C[C@H]1COCCS(=O)(=O)N1Cc1ccccc1F	nt	42*	nt	nt	-4
Cc1nn(C)c(C)c1NC(=O)/C(C#N)=C\N(C)C	2	3	-2	-54*	11
CC(=O)Nc1c(C(=O)NCc2ccccc2)nnn1Cc1ccccc1	3	2	1	-6	-56*
Fc1ccc(N2CCN(Cc3c[nH]c4ccccc34)CC2)cc1	24	nt	-14	-17	nt
CCOC(=O)/C(C#N)=C(C)/C=C1\Sc2ccccc2N1CC	45*	6	-6	10	109
O=C(c1nc(-c2ccc(Cl)cc2)n2c1CCCCC2)N1CCN(c2ccccc2F)CC1	-2	11	7	2	nt
COC(=O)c1ccccc1NC(=S)NC(NC(=O)c1ccco1)C(Cl)(Cl)Cl (centres undefined)	6	-7	-1	-23	12
Cc1cccc(C)c1OCc1nnc(SCC(=O)Nc2ccc(N3CCOCC3)cc2)o1	41*	2	nt	9	1
CC(=O)c1ccc(NC(=O)c2sc(-n3nc(C)c(Cc4ccccc4)c3C)nc2C)cc1	1	2	-2	-24	nt
CCOC(=O)CCCCNCc1ccccc1	1	-17	-6	14	-70*
COc1cc(OC)cc(C(=O)NCCc2csc(-c3ccc(C(F)(F)F)cc3)n2)c1	8	9	-3	3	nt
COc1ccc(-c2noc(C3CCCN(C(=O)c4ccccc4)C3)n2)cc1 (centres undefined)	6	0	-3	-39*	12
CC1CCCCN1Cc1c(C#N)c2ccccc2n1C (centres undefined)	3	-11	-7	4	-66*
Cc1c(CC(=O)N2CCCCC2)c(=O)oc2cc3occ(C(C)(C)C)c3cc12	-1	11	5	-10	nt
CC(C)CCNC(=O)CN1C(=O)c2cccnc2Sc2ccccc21	0	-4	-4	7	nt
CCOC(=O)c1ccc(NC(=O)CSc2c(C(C)C)cnc3c2c(=O)n(C)c(=O)n3C)cc1	0	-4	-1	-16	nt
SMILES	D1 ag	D3 ag	D1 PAM	D1 antagonist	D3 antag
Cc1ccc(C(c2sc3nc(-c4ccco4)nn3c2O)N2CCN(Cc3ccccc3)CC2)cc1 (centres undefined)	8	-2	-3	nt	nt
O=C(CSc1ncc2c(n1)-c1ccccc1N(Cc1ccccc1)S2(=O)=O)Nc1ccccc1	1	7	0	-12	nt
COc1cccc(C(=O)NCCS(=O)(=O)NC2CCCC2)c1	0	-9	4	9	-74*
COC(=O)c1cc(=O)nc2scc(C)n12	-1	-5	-1	24	-17
Cc1ccc2c(=O)cc(C(=O)Nc3ccc(S(=O)(=O)Nc4onc(C)c4C)cc3)oc2c1C	1	8	0	-14	nt
CC1Cc2cc(S(=O)(=O)N(Cc3ccccc3)C(C)C)ccc2N1C(=O)C1CCC1 (centres undefined)	4	-10	-2	6	nt
O=C(Nc1ccc(F)cc1F)c1cc2c(=O)n3ccccc3nc2s1	1	-11	1	-7	nt
Cn1c(C(=O)NCCN2CCOCC2)cc2sccc21	0	-28	1	13	-63*
COC(=O)c1ccc(N2CCN(CC(=O)c3ccc(-c4ccccc4)cc3)CC2)c([N+](=O)[O-])c1	2	-3	-8	-34*	0
Cc1ccc(C(=O)N2CCC(n3nccc3NC(=O)c3ccccc3C)CC2)cn1	5	-7	10	-7	3
O=C(NN=C1CCCCC1)NC1CCCCC1	0	-3	2	-85*	10
CC(C)c1ccc(-c2noc(SCC(=O)N3CCCCC3C)n2)cc1 (centres undefined)	9	0	-1	-2	nt
CC(=O)c1cccc(Nc2ncnc3c2cnn3-c2cccc(Cl)c2)c1	1	6	-1	10	nt
CS(=O)(=O)Nc1ccc(C(=O)NCCSC2CCCCC2)cc1	0	-10	-1	1	-16
CCCCn1c(CN2CCN(c3cccc(Cl)c3)CC2)nc2c1c(=O)n(C)c(=O)n2C	6	2	19	-31*	0
Nc1nc2nc(-c3ccccc3)cc(C(F)(F)F)c2s1	-1	-4	11	20	-8
COc1cc(NC(=O)c2cccc([N+](=O)[O-])c2C)ccc1NC(=O)c1ccco1	0	3	-2	-36*	7
C=CCSc1nnc(C)c(/C=C/Nc2ccc(Cl)cc2)n1	74*	1	-2	-5	2
CCN1CCN(c2ccc(NC(=O)c3ccc(F)cc3)cc2Cl)CC1	13	5	-17	-40*	-3
Cc1noc(C)c1COc1ccccc1C(=O)N(C)CC(=O)Nc1ccc(F)cc1	1	1	34*	-21	-2
Cc1cccc(/C=N/NC(=O)c2ccc(NC(=O)c3ccc(F)cc3)cc2)n1	-3	2	-8	-51*	-3
CC12CCC(C(=O)N(CSC(=S)N/N=C\c3ccccc3)C1=O)C2(C)C (centres undefined)	5	5	0	1	-69*
Cc1ccc(C(C)C)c(OCC(=O)NCC2(N3CCOCC3)CCCCC2)c1	0	3	2	-10	nt
Cc1ccc2ccc3cc(C(=O)Nc4ccc(C)c(F)c4)nc3c2[nH]1	1	5	-8	-6	nt

Source: PubChem BioAssay (National Center for Advancing Translational Sciences (NCATS))
